Where “and” joins values, the source holds several entries; their conditions need not be identical. Equal values may be shown once. About 79,000 compounds went through this panel and 15% of them were active in at least one assay; those are over-represented in the sample as a whole. Rule as the data show it: active = growth inhibition above about 70%; inactive = the rest.
How the values were obtained:
[1] = NCI Yeast Anticancer Drug Screen. Data for the rad50 strain (AID 155);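 also: 0% = growth of vehicle-only cultures of the same strain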; settings: S. cerevisiae rad50 strain growth inhibition; at 50.0 µM; stronger effect = higher value
Method in brief: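 Compounds were tested on a yeast strain with an engineered DNA damage repair alteration; the reported value is growth inhibition normalised to vehicle treatment.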

[2] = NCI Yeast Anticancer Drug Screen. Data for the mec2-1 strain (AID 157); settings: S. cerevisiae mec2-1 strain, at 50.0 µM, stronger effect = higher value
Method in brief: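 Vehicle-treated cultures served as reference for growth inhibition of compound-exposed mec2-1 yeast.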

[3] = NCI Yeast Anticancer Drug Screen. Data for the sgs1 mgt1 strain (AID 161);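 also: 0% = growth of cultures given vehicle only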; settings: S. cerevisiae sgs1 mgt1 strain, at 50.0 µM, stronger effect = higher value
Method in brief: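 Mutant yeast exposed to compound; growth scored against vehicle-only wells.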

[4] = NCI Yeast Anticancer Drug Screen. Data for the cln2 rad14 strain (AID 165);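 also: 0% = growth equal to vehicle treated cultures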; settings: S. cerevisiae cln2 rad14 strain, at 50.0 µM, stronger effect = higher value
Method in brief: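 Each compound was tested on cln2 rad14 yeast. Inhibition of growth was calculated against vehicle-exposed controls.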

[5] = NCI Yeast Anticancer Drug Screen. Data for the bub3 strain (AID 167); settings: S. cerevisiae bub3 mutant strain, at 50.0 µM, stronger effect = higher value
Method in brief: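 Growth of a checkpoint-deficient yeast mutant is measured after compound exposure. Values represent inhibition relative to vehicle.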

[6] = NCI Yeast Anticancer Drug Screen. Data for the mlh1 rad18 strain (AID 175); settings: S. cerevisiae mlh1 rad18 strain growth inhibition; at 50.0 µM; stronger effect = higher value
Method in brief: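 Vehicle-treated cultures served as the reference for growth inhibition in a yeast strain carrying DNA damage repair alterations exposed to each compound.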

Measured: growth inhibition

CC1(c2cccs2)NC(=O)NC1=O (stereo unspecified)
inactive: [1] 19.6% and 3.7% | [2] -6.2% and 9.05% | [3] 6.25% and 6.1% | [4] -41% and 2.3% | [5] 0.95% and 8.8% | [6] 7.1% and -3.55%

OC1Cc2ccccc2CC1O (stereo unspecified)
inactive: [1] -20.1% and -35.1% | [2] -41.4% and -39.9% | [3] -36.5% and -12.3% | [4] -19.6% and -1.5% | [5] -26.1% and -8.8% | [6] -5.8% and -14.7%

Cc1c(C)[n+](=O)c2ccccc2n1[O-]
inactive: [1] 15.9% and 7.2% | [2] -19.1% and -4% | [3] -7.6% and 3.5% | [4] -20.6% and -2.05% | [5] -18.1% and -3.6% | [6] 5.4% and 5.85%

C/C(=N\NS(C)(=O)=O)C(C)(C)C
inactive: [1] -5.05% and 16.1% | [2] -0.2% and 11.1% | [3] 2.35% and 21.3% | [4] -5.35% and 6.5% | [5] -35.5% and -20.8% | [6] -13% and 17.8%

O=C(NC(Cc1ccccc1)C(=O)O)OCc1ccccc1 (stereo unspecified)
inactive: [1] 4.2% and 0.2% | [2] 23.9% and 6.9% | [3] 12.1% and 1% | [4] -9.35% and -1.55% | [5] 20.7% and -5.15% | [6] 14.7% and 16.9%

COc1ccc2c(c1)CCC1C[C@@H]3C[C@]21C=CC3=O (stereo partly specified)
inactive: [1] 11.8% and -3.5% | [2] -11.8% and -6.75% | [3] 0.75% and 14.9% | [4] 9.6% and 8.05% | [5] 24% and 19.4% | [6] 5.15% and 11.7%

CCOC(=O)C1CN(C)CC(c2ccccc2)C1=O (stereo unspecified)
inactive: [1] 12.3% and -8.7% | [2] 14.9% and 1% | [3] 16.1% and -3.5% | [4] -10.4% and -25.1% | [5] 9.25% and -4.45% | [6] 11.1% and 5.6%

CN1C/C(=C\c2ccccc2[N+](=O)[O-])C(=O)/C(=C/c2ccccc2[N+](=O)[O-])C1
inactive: [1] -3.7% and -14.4% | [2] 14.9% and 28.8% | [3] 25.6% and -49% | [4] 4.85% and -8.9% | [5] 13.7% and 21.4% | [6] 16.8% and -29.1%

COc1cc(C2c3cc4c(cc3C(OC(=O)c3ccc[n+](C)c3)C3COC(=O)C23)OCO4)cc(OC)c1OC (stereo unspecified)
inactive: [1] -16.2% and -3.1% | [2] -11.3% and 8.1% | [3] -11.3% and 2.3% | [4] -17.5% and -1.65% | [5] 13.1% and 41.8% | [6] 5.45% and 9.45%

N#CC(C#N)=CN1CCOCC1
inactive: [1] -0.6% and 8.35% | [2] -24.1% and 8.95% | [3] 1.75% and -7.75% | [4] -22.5% and 10.4% | [5] -0.6% and -0.55% | [6] 4.1% and -12.9%

N=C(N)/C=C\C(=O)O
inactive: [1] 1.65% and 2.05% | [2] -9.35% and -13.2% | [3] 4.4% and -11.1% | [4] 17.4% and 14.3% | [5] -21.4% and -33.8% | [6] -4.9% and -14.8%

Cc1ccc(S(=O)(=O)Oc2cc(N)c3c(n2)CCC3)cc1
inactive: [1] -4.7% and 5.5% | [2] -13.6% and -7.8% | [3] 7.8% and -23.3% | [4] -48.2% and 6.55% | [5] -16.2% and -0.65% | [6] -3.45% and 0.5%

CC(=O)N1CCN(C(C)=O)C2C1N(C(C)=O)CCN2C(C)=O (stereo unspecified)
inactive: [1] -11.7% and 11.8% | [2] -18.9% and -10.6% | [3] -24.6% and 11.8% | [4] -20.1% and 27% | [5] -19.6% and 19.8% | [6] -17.1% and 35.9%

COc1cc2c(cc1OC)CN1CCc3cc(OC)c(OC)cc3C1C2 (stereo unspecified)
inactive: [1] -1.3% and 16.1% | [2] -54.6% and 11.9% | [3] -28.2% and 14.3% | [4] 0.7% and 7.8% | [5] -51.4% and 17.4% | [6] -38.5% and 18.1%

O=C(O)CSc1ccccc1C(=O)O
inactive: [1] -1.35% and -7.9% | [2] -11.9% and -40.9% | [3] 1.6% and -35.4% | [4] -27.9% and 22.3% | [5] 6.15% and -33.8% | [6] -17.9% and -4.25%

O=C(O)C(O)C(O)C(O)C(=O)CO (stereo unspecified)
inactive: [1] -2.25% and -13.1% | [2] -27.3% and -1.05% | [3] -4.9% and -10.4% | [4] -32.6% and -40.5% | [5] -16.9% and -42.5% | [6] -19.2% and 13.7%

Reference: PubChem BioAssay (NCI)
